Structures are written as SMILES. The whole screen tested about 330,000 compounds, of which about 1,700 (0.52%) were called active. The entries come from a sample that favours actives as a whole. Values without a mark were called inactive. Rule as the data show it: active = inhibition above about 50%; inactive = the rest.

This assay can be described thus: lowers stimulated NF-kB reporter luminescence – cell-based, uHTS, TCR NF-kB activation inhibitor project, primary screen (AID 435003). Conditions: Jurkat, PMA/ionomycin-induced NF-kB luciferase reporter, at 4 µM, hits give high values.
On to `O=C(c1ccc(OC2CCN(C(=O)c3cccnc3)CC2)cc1)N1CCCCCC1`, for which the inhibition was -2.83%. As for `CCC(C)n1[nH]c(=O)cc1N` (stereo unspecified), the inhibition is 6.5%. For `Cc1ccc(OCCNC(=O)CN2C(=O)NC3(CCCC3)C2=O)cc1` the value was 7.61%.

For `O=[N+]([O-])c1ccc(N2CCNCC2)cc1NCc1cccnc1`, the inhibition is 1.76%. For `COC(=O)C1=C(C(=O)OC)[C@@H]2N(C)c3ccccc3[C@@]23C[C@@H](C(=O)OC)N(C(=O)c2ccco2)C3=N1` the value was 18.3%; for `COc1ccc(/C=N/NC(=O)c2ccncc2)cc1CN1CCCc2ccccc21`, 16.1%; for `N/C(=N\OC(=O)c1ccc2c(c1)OCO2)c1ccc(Br)cc1`, -102%. For `N/C(=N\c1nc2ccccc2o1)NC(=O)C(Cc1ccccc1)N1C(=O)c2ccccc2C1=O` (stereo unspecified) the value was -5.81%.

For the molecule `C/C(=C(\C#N)C(=O)NCCCN1CCOCC1)N(C)C`, the inhibition was -10.8%. For `NS(=O)(=O)c1ccc(N=Cc2ccc(Br)s2)cc1`, the inhibition was 3.07%. For `Cc1c(/C=N\NC(=O)c2cc3ccccc3o2)c2ccccc2n1C`, the inhibition was 67.3% (active). As for `COc1ccccc1NC(=O)C1CCCN1S(=O)(=O)c1ccc(Cl)cc1` (stereo unspecified), the inhibition was -8.88%. For `CC[C@]1(O)CC2CN(CCc3c([nH]c4ccccc34)[C@@](C(=O)OC)(c3cc4c(cc3OC)N(C=O)[C@H]3[C@@](O)(C(=O)OC)[C@H](OC(C)=O)[C@]5(CC)C=CCN6CC[C@]43[C@@H]65)C2)C1` (stereo partly specified), the inhibition is 71.2% (active). `Cc1cc(=O)oc2cc(OCCC[n+]3ccccc3)ccc12`: the inhibition is 3.92%.

`N#CC1(C#N)C(C(=O)C23CC4CC(CC(C4)C2)C3)C12CCOCC2` (stereo unspecified): the inhibition is 3.42%.

Regarding `NC(N)=N/N=C/c1ccc(OCc2ccc(Cl)cc2Cl)cc1`, the inhibition was 59% (active). Consider `CCc1ccc(NC2Nc3cc(C)nn3S2)cc1` (stereo unspecified), for which the inhibition is -76.8%. The figure for `N/C(=N\OC(=O)Cc1ccccc1[N+](=O)[O-])c1ccc(Br)cc1` is 1.58%; for `CN(c1ccccc1)S(=O)(=O)c1ccc(Cl)c(C(=O)OCC(=O)NCc2ccco2)c1` it is -10.7%; for `CC(C)(C)c1ccc(OC2=CS(=O)(=O)c3ccccc32)cc1` it is -29.9%. On to `C=CCn1c(C)cc(C2=NNC(=NCC)SC2)c1C`, for which the inhibition was 67.2% (active). For `O=C(NC(Nc1nc2ccc([N+](=O)[O-])cc2s1)(C(F)(F)F)C(F)(F)F)c1ccccc1` the value was 72.3% (active); for `Cc1ccc(C)c(NS(=O)(=O)c2cc(Br)cnc2N)c1`, -1.35%; for `COc1ccc(-n2ncc3c2CC(C)(C)CC3NC(=O)CCc2c(C)noc2C)cc1` (stereo unspecified), 20%. The figure for `COc1ccc(/C(C)=N\NC(=O)c2ccc(-c3ccccc3)cc2)c(F)c1` is -14.4%. `CCSC1=C(C#N)C(=O)n2c1cc1c2CCCC1`: the inhibition was 3.71%.

For the molecule `C=C(C)C(=O)O[C@H]1C/C(C)=C\C(=O)/C=C(\C)[C@H](O)[C@@H]2OC(=O)C(=C)[C@@H]21`, the inhibition is 76.7% (active). The figure for `Cc1cccc(NS(=O)(=O)c2ccc(-c3cnc(C4CC4)o3)cc2)c1` is 54.1% (active); for `O=C(CCNC(=O)c1ccc(Br)cc1)Nc1cccc(S(=O)(=O)N2CCCCC2)c1` it is 51.4% (active); for `COc1ccc(S(=O)(=O)N(C)C[C@H]2Oc3ccc(NS(=O)(=O)c4cccs4)cc3CC(=O)N([C@H](C)CO)C[C@H]2C)cc1` it is 16%. Consider `Cc1ccc(S(=O)(=O)NC(=O)Nc2nc(-c3ccc(F)c(F)c3)cs2)cc1`, for which the inhibition is -14.8%. For `Cc1ccc2c(=O)oc(N(C)C)nc2c1` the value was 1.31%; for `C=CCn1c(SCC(=O)NCCCO)nc2sc3c(c2c1=O)CCC3`, 6.01%. The figure for `O=C(Nc1ccccc1Cl)/C(Cl)=C(\Cl)S(=O)c1ccccc1` (stereo unspecified) is 100% (active); for `CC(=O)Nc1ccc(Nc2cc(C)nc(Nc3ccc(NC(C)=O)cc3)n2)cc1` it is -8.27%; for `CC(=O)c1cc(-c2ccccc2)[nH]c1N1CCCC1` it is 8.23%. The figure for `CN(NC(=O)c1ccccc1)c1nc2ccccc2nc1C(F)(F)F` is 40.2%; for `CCOc1ccc(/C=N/NC(N)=S)cc1` it is -13%. With `Cc1cc(C(=O)NC2CCCc3c2cnn3-c2cccc(C)c2C)c(C)o1` (stereo unspecified), the inhibition is 29.7%. Regarding `Cn1nccc1C(=O)NC1CCCc2c1cnn2-c1ccc(F)cc1F` (stereo unspecified), the inhibition is 71% (active). For `COc1cc2c(cc1OC)CN(C(=O)c1cc(S(=O)(=O)N3CCCCC3)ccc1Cl)CC2` the value was 20.2%. The figure for `COC(c1ccccc1)c1nnc(CCC(=O)N2CCN(CCOc3ccccc3)CC2)o1` (stereo unspecified) is 14.1%. For `Cc1ccc(-c2cc(=O)c3ccc(F)cc3[nH]2)cc1` the value was 14.5%.

Take `CSc1nc(-c2ccccc2)nc(C(Cl)Cl)n1`: the inhibition was 11%.

For `CCOC(=O)c1cc(-c2ccc(F)cc2)n(CC(=O)NCc2ccccn2)c1C`, the inhibition was -17.7%.

Consider `CC(C)(C)c1ccc(Oc2ccc(N)cc2)cc1`, for which the inhibition is 84.9% (active). The figure for `COc1ccc(-n2nnc3c(=O)n(CC(=O)OCc4ccccc4)cnc32)cc1` is -2.47%.

In the case of `COc1ccc2[nH]c(C(=O)N/N=C/c3cc(OC)c(OC)c(OC)c3)cc2c1`, the inhibition is 17.7%. For `CCN1C(=O)/C(=C2\SC(N3CCCCC3)=NC2=O)c2ccccc21` the value was -33.7%; for `COC(=O)Cc1[nH]n(-c2nc3ccccc3s2)c(=O)c1C(C)=Nc1ccc(OC)cc1`, 60.8% (active). The figure for `COCCCNC(=O)CCc1nc2cccnc2n1Cc1ccc(OC)cc1` is 1.81%; for `CCOc1ccc(NC(=O)CCS(=O)(=O)c2ccc3c(c2)CCCN3C(=O)CC)cc1` it is -12%; for `Cc1ccc(O)c(NC(=S)NC(=O)COc2ccc(Br)cc2)c1` it is 14.2%. The figure for `OCCCNc1nccc(-c2cc(Nc3cccc(Cl)c3)ncn2)n1` is 98.5% (active). Take `CC(C)n1cnc2c(Nc3cccc(Cl)c3)nc(N(CCO)CCCO)nc21`: the inhibition is -12%. For `COc1ccc(-c2cc(C(F)(F)F)n3nc(C(=O)N4CCOCC4)c(Cl)c3n2)cc1` the value was -15.4%.

The values above are taken from PubChem BioAssay AID435003 (Sanford-Burnham Center for Chemical Genomics, 2010).
